# In PubChem BioAssay (Tox21):
# Several values for one entry are separate records, joined by “and”; a condition that tells them apart may be missing. Equal entries are not always repeated. Unmarked numbers belong to inactive results. Results filed as inconclusive are left out. A call without a number means that no potency is given here. Activity calls are given as the source filed them. Unless noted, calls come from the whole dose curve; as a rule, active = well fitted curve in the direction sought with a large enough effect in the repeat runs; inconclusive = weak or mixed curves; inactive = no such curve, though single readings can be large; an effect the other way counts as inactive or inconclusive.
# Tests used:
# [1] = qHTS assay for small molecules that induce genotoxicity in human embryonic kidney cells expressing luciferase-tagged ATAD5 (AID 651632); note: nearly all actives have a fitted effect of over 15% in size; note: potency is the fitted concentration of half-maximal effect
# Procedure, shortened: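 Reporter cells (HEK293T) express luciferase-tagged ATAD5, a protein that accumulates after DNA damage. Treat 16 hr at 37C/5% CO2, add Amplite, wait 30 min at RT, and read luminescence.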
# [2] = qHTS assay for small molecule agonists of the p53 signaling pathway - cell viability (AID 651633; calls by dose curve; note: nearly all actives have a fitted effect of over 30% in size; note: potency is the fitted concentration of half-maximal effect)
# Procedure, shortened: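 p53RE-bla cells, seeded at 4,000 per well and rested 5 h at 37 C/5% CO2, received compounds in DMSO for 16 h at 37 C. CellTiter-Glo was then added, and luminescence was read after 30 min at room temperature to gauge cytotoxicity.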
# [3] = qHTS assay for small molecules that induce genotoxicity in human embryonic kidney cells expressing luciferase-tagged ATAD5 - cell viability (AID 651634; calls by dose curve; note: nearly all actives have a fitted effect of over 25% in size; note: potency is the fitted concentration of half-maximal effect)
# Procedure, shortened: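 Seeding of 2,000 HEK293T ATAD5-luciferase cells per well preceded pin-tool compound transfer. Plates sat 15.5 hr at 37C under 5% CO2, then fluorescence was read after 30 min with CellTiter-Fluor.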
# [4] = qHTS assay for small molecule disruptors of the mitochondrial membrane potential - cell viability (AID 720634; calls by dose curve;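 note: human HepG2 liver cancer cells; series mostly up to about 83 µM; nearly all actives have a fitted effect of over 20% in size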)
# Procedure, shortened: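 Measuring cytotoxicity alongside mitochondrial potential, the screen quantified ATP by luminescence in HepG2 cells after 1 hr compound incubation and a 30 min room-temperature CellTiter-Glo step.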
# [5] = qHTS assay to test for compound auto fluorescence at 590 nm (red) in HepG2 cells (AID 720674)
# Procedure, shortened: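 Intrinsic compound fluorescence in the red window (Ex/Em 540/590 nm) is measured in attached HepG2 cells exposed for 1 hr, DMSO vehicle as baseline, benchmarked to Rose Bengal sodium.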
# [6] = qHTS assay to test for compound auto fluorescence at 535 nm (green) in HepG2 cells (AID 720675)
# [7] = qHTS assay to test for compound auto fluorescence at 460 nm (blue) in HEK293 cells (AID 720678)
# Procedure, shortened: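 After cell attachment (4-5 hr, 37C), compounds were pinned onto HEK293 monolayers in 10% dialyzed FBS medium. The blue channel (405/460 nm) was read following overnight culture. Equivalency was calculated against triamterene.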
# [8] = qHTS assay to test for compound auto fluorescence at 590 nm (red) in HEK293 cells (AID 720679)
# Procedure, shortened: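 Plates of HEK293 cells (10% dialyzed FBS) are treated with 23 nL compound or DMSO vehicle after a 4-5 hr attachment period, incubated overnight at 37C, and read for red fluorescence at 540/590nm.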
# [9] = qHTS assay for small molecule disruptors of the mitochondrial membrane potential (AID 720635); note: potency is the fitted concentration of half-maximal effect
# Procedure, shortened: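 HepG2 cells (2,000/well) attached overnight at 37C, then took compound for 1 hr at 37C, 5% CO2. Mito-MPS dye was added for 30 min; fluorescence was read at 490/535 nm (monomers) and 540/590 nm (aggregates).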
Structure (SMILES),Potency [1],Potency [2],Potency [3],outcome [4],outcome [5],outcome [6],outcome [7],outcome [8],Potency [9],"fluorescence, relative to Rose Bengal [5]","fluorescence, % of triamterene [7]","fluorescence, % of fluorescent control [8]","fluorescence, % of fluorescein control [6]"
CC(=O)O[C@@]12CO[C@@H]1C[C@H](O)[C@@]1(C)C(=O)[C@H](O)C3=C(C)[C@@H](OC(=O)[C@H](O)[C@@H](NC(=O)OC(C)(C)C)c4ccccc4)C[C@@](O)([C@@H](OC(=O)c4ccccc4)[C@H]21)C3(C)C,inactive,inactive,11.9 nM (active) and 8.4 nM (active),inactive,inactive,inactive,inactive,inactive,,,,,
CCOC(=O)C1=NOC(c2ccccc2)(c2ccccc2)C1,inactive,inactive,inactive,inactive,inactive,inactive,inactive,inactive,,,,,
O=C(O)CC(C(=O)O)S(=O)(=O)O (stereo not drawn),inactive,inactive,inactive,inactive,inactive,inactive,inactive,inactive,,,,,
CCCC[N+](C)(CCCC)CCCC,inactive,inactive,inactive,inactive,inactive,inactive,,inactive,inactive,,,,
CCCCCCCCCCOc1cc2c(=O)c(C(=O)OCC)c[nH]c2cc1OCC,inactive,inactive,inactive,inactive,inactive,inactive,inactive,inactive,,,,,
C1CCC2(CCCCO2)OC1,inactive,inactive,inactive,inactive,inactive,inactive,,inactive,inactive,,,,
Cc1ccccc1N=C(N)N=C(N)N,inactive,inactive,inactive,inactive,inactive,inactive,inactive,,,,,,
Clc1cc(Cl)c(Cl)nc1Cl,inactive,inactive,inactive,inactive,inactive,,inactive,inactive,inactive,,,,
CCCCc1nc(Cl)c(CO)n1Cc1ccc(-c2ccccc2-c2nn[nH]n2)cc1,inactive,inactive,inactive,inactive,inactive,inactive,inactive,inactive,,,,,
C[N+]12CCC(CC1)C(OC(=O)C(O)(c1ccccc1)c1ccccc1)C2 (stereo not drawn),inactive,inactive,inactive,inactive,,,,,inactive,0.0225% [at 18.6 µM],0.0716% [at 18.6 µM],-0.175% [at 18.6 µM],
CCCc1nn(C)c2c(=O)[nH]c(-c3cc(S(=O)(=O)N4CCN(C)CC4)ccc3OCC)nc12,inactive,inactive,inactive,inactive,inactive,inactive,inactive,,,,,,
CCOCC(C)O (stereo not drawn),inactive,inactive,inactive,inactive,inactive,inactive,inactive,inactive,,,,,
CCOc1ccc2nc(S(N)(=O)=O)sc2c1,inactive,inactive,inactive,inactive,inactive,inactive,inactive,inactive,,,,,
Cc1nc2ccc(CN(C)c3ccc(C(=O)N[C@@H](CCC(=O)O)C(=O)O)s3)cc2c(=O)[nH]1,inactive,106 nM (active) and 150 nM (active),inactive,inactive,inactive,,inactive,,inactive,,,,
NCCCC(N)(C(=O)O)C(F)F (stereo not drawn),inactive,inactive,inactive,inactive,inactive,inactive,inactive,,,,,,
CCN1C=CN(C)C1C (stereo not drawn),inactive,inactive,inactive,inactive,inactive,inactive,inactive,inactive,,,,,
Cc1c(N)c(=O)n(-c2ccccc2)n1C,,inactive,inactive,inactive,,,,,inactive,-0.0352% [at 18.6 µM],0.0036% [at 18.6 µM],0.258% [at 18.6 µM],0.0089% [at 18.6 µM]
CCCCCCC1CCC(=O)O1 (stereo not drawn),inactive,inactive,inactive,inactive,inactive,inactive,inactive,inactive,,,,,
CC[N+](CC)(CC)CCOc1cccc(OCC[N+](CC)(CC)CC)c1OCC[N+](CC)(CC)CC,inactive,inactive,inactive,inactive,inactive,inactive,inactive,inactive,,,,,
CC(C)(N)C#N,inactive,inactive,inactive,inactive,inactive,,inactive,inactive,,,,,
Nc1ccn([C@@H]2O[C@H](CO)[C@@H](O)[C@@H]2O)c(=O)n1,inactive,inactive,inactive,,inactive,,inactive,inactive,,,,,
CCOC(=O)CCC(=O)OCC,inactive,inactive,inactive,,inactive,,inactive,inactive,,,,,
CN1CCC(=C2c3ccccc3CCc3cccnc32)CC1,inactive,,inactive,inactive,inactive,inactive,inactive,inactive,inactive,,,,
Nc1ccn([C@@H]2O[C@H](CO)[C@@H](O)C2O)c(=O)n1 (stereo partly drawn),inactive,inactive,inactive,,inactive,,,,,,,,
CCCCc1ccc2c(n1)[C@@H](c1ccc(OC)cc1C[C@H](C)C(=O)O)[C@H](C(=O)O)[C@H]2c1ccc2c(c1)OCO2,inactive,inactive,inactive,,inactive,inactive,inactive,inactive,,,,,
CC(C)C1CCC(O)CC1 (stereo not drawn),inactive,inactive,inactive,,inactive,inactive,,inactive,,,,,

Structure (SMILES),Potency [1],Potency [2],Potency [3],outcome [4],outcome [5],outcome [6],outcome [7],outcome [8],Potency [9],"fluorescence, relative to Rose Bengal [5]","fluorescence, % of triamterene [7]","fluorescence, % of fluorescent control [8]","fluorescence, % of fluorescein control [6]"
CC1=NN(c2cc(S(=O)(=O)O)ccc2Cl)C(=O)C1N=Nc1ccccc1 (stereo not drawn),inactive,inactive,,inactive,inactive,inactive,inactive,inactive,,,,,
CCCCN(CCC(=O)OCC)C(C)=O,inactive,inactive,inactive,inactive,inactive,inactive,,inactive,,,,,
CCCCCCCCCC[N+](C)(C)[O-],inactive,inactive,inactive,inactive,inactive,inactive,,inactive,,,,,
NS(=O)(=O)Cc1noc2ccccc12,inactive,inactive,inactive,inactive,inactive,inactive,,inactive,,,,,
O=C(O)CNC(=O)c1ccc(CO)o1,inactive,inactive,inactive,inactive,inactive,inactive,inactive,inactive,,,,,
Nc1ccccn1,,inactive,inactive,inactive,inactive,,inactive,inactive,,,,,
C1CCC2=NCCCN2CC1,,inactive,inactive,inactive,inactive,,inactive,inactive,inactive,,,,
CC(C)c1ccc2ncccc2c1,inactive,,inactive,inactive,inactive,inactive,,inactive,,,,,
CCN[C@H]1C[C@H](C)S(=O)(=O)c2sc(S(N)(=O)=O)cc21,inactive,,inactive,inactive,inactive,,inactive,inactive,inactive,,,,
CC[N+](CC)(CC(=O)Nc1c(C)cccc1C)Cc1ccccc1 (tested in a mixture with another compound),inactive,inactive,inactive,inactive,inactive,inactive,,inactive,,,,,
O=C1c2ccccc2C(=O)c2cc(O)ccc21,,inactive,inactive,,inactive,inactive,inactive,inactive,1.94 µM (active),,,,
CC[N+](C)(CC)CCOC(=O)C1c2ccccc2Oc2ccccc21,,inactive,inactive,inactive,inactive,inactive,inactive,,inactive,,,,
CNC(=O)Nc1ccc(Cl)c(Cl)c1,inactive,inactive,inactive,,inactive,inactive,inactive,,15.4 µM (active),,,,
CCOC(=O)COc1cc(-n2ncc(C(F)(F)F)c(C)c2=O)c(F)cc1Cl,inactive,inactive,inactive,,inactive,inactive,inactive,inactive,,,,,
COC(=O)C1=C(C)NC(C)=C(C(=O)OC(C)C)C1c1cccc2nonc12 (stereo not drawn),inactive,inactive,,inactive,,,,,,0.351% [at 18.6 µM],-0.009% [at 18.6 µM],0.0072% [at 18.6 µM],0.024% [at 18.6 µM]
CCCCCCCCCCCCCCC(=O)O,inactive,inactive,,inactive,inactive,,inactive,inactive,inactive,,,,
CCOC(=O)OC(C)OC1=C(C(=O)Nc2ccccn2)N(C)S(=O)(=O)c2ccccc21 (stereo not drawn),3.35 µM (active),inactive,inactive,inactive,inactive,inactive,inactive,inactive,,,,,
O=C(c1ccccc1O)c1ccccc1O,inactive,,inactive,inactive,inactive,inactive,,inactive,12.1 µM (active),,,,
CC1=NN(c2cccc(S(=O)(=O)O)c2)C(=O)C1,inactive,,inactive,inactive,inactive,,,inactive,,,,,
C[C@H]1[C@H](NC(=O)/C(=N/OC(C)(C)C(=O)O)c2csc(N)n2)C(=O)N1S(=O)(=O)O (stereo in doubt),,inactive,inactive,inactive,,,,,inactive,-0.264% [at 18.6 µM],0.218% [at 18.6 µM],0.181% [at 18.6 µM],
OCCc1ccccn1,inactive,inactive,inactive,inactive,inactive,inactive,inactive,inactive,,,,,
CCN(CC#N)c1cccc(C)c1,inactive,inactive,,inactive,inactive,inactive,inactive,,,,,,
[Ca+2],inactive,,inactive,inactive,inactive,inactive,inactive,,,,,,
NC(N)=NCCN1CCCCCCC1,inactive,,inactive,inactive,,,,,,0.248% [at 18.6 µM],-0.176% [at 18.6 µM],-0.493% [at 18.6 µM],0.0444% [at 18.6 µM]
CO[C@@]1(NC(=O)C(C(=O)O)c2ccc(O)cc2)C(=O)N2C(C(=O)O)=C(CSc3nnnn3C)CO[C@@H]21 (stereo partly drawn),inactive,inactive,inactive,inactive,,,,,,0.111% [at 18.6 µM],,0.0051% [at 18.6 µM],
